High-throughput results from PubChem BioAssay.
An excerpt weighted towards active compounds, which were near 3.5% of everything screened.
TEAD-YAP inh – TEAD-YAP interaction inhibition | HEK-TIYL cells, TEAD-Gal4/YAP UAS-luciferase luminescence | inhibition, % at 9.12 µM | hit rate 1.4% among 640,000 | AID 1259422; in the data active = inhibition above about 32%;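 also: 0% = median of test compound wells and 100% = reference inhibitor wells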
GPR151 activ – human GPR151 activation; PathHunter beta-arrestin GPR151 cells, luminescence; Q8TDV0; activation, % at 11.2 µM; hit rate 1% among 650,000; in the data active = activation above about 4.9%;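 also: 0% = median of compound wells and 100% = cells with positive control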
Target sequence (Q8TDV0 whole entry, looked up): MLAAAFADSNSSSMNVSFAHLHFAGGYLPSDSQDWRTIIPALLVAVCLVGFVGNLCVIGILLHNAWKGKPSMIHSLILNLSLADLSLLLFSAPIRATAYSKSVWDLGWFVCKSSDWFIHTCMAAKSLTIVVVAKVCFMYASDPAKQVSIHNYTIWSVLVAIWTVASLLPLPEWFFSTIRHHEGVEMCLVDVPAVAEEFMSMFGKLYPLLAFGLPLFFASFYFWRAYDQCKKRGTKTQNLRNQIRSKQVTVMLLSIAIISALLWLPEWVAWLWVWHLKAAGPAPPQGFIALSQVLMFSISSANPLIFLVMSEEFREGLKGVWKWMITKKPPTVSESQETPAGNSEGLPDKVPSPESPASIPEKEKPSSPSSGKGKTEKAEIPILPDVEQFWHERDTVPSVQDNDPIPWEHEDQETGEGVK
MITF inh – inhibitors of human MITF; AlphaScreen MITF homodimerization, bead proximity signal; hit rate 0.91% among 650,000; AID 1259374; inhibition, % at 2.6 µM; O75030; in the data active = inhibition above about 50%;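 also: 0% = vehicle wells with protein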
FBW7 activator – activators of human E3 ligase FBW7; hit rate 0.13% among 650,000; Q969H0; AlphaScreen FBW7–phospho-cyclin E peptide binding, activator screen; normalized activity (activation), % at 26.1 µM; in the data active = normalized activity above about 1.9%;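 also: purified mutant Fbw7 with reduced substrate affinity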
* marks the source's active call; other numbers are inactive results.

SMILES	TEAD-YAP inh	GPR151 activ	MITF inh	FBW7 activator
CCc1ccc(Nc2ncc(C(=O)OC)c3ccccc23)cc1	-9	0	13	4.0*
O=C(N/N=C/C1CC2CCC1C2)c1cccc2ccccc12 (stereo not given)	37*	0	-7	0
O=c1c(Cl)c(Cl)cnn1-c1ccc(Cl)cc1	82*	-1	11	1
COc1ccc(N=Cc2c(O)n(-c3ccc(OC)cc3)c(=O)c3ccccc23)cc1	13	0	7	0
Cc1ccc(C)c(S(=O)(=O)n2ccc(C)n2)c1	-4	1	7	0
COc1ccc(NC2=CC(=O)CCC2)cc1	8	-1	4	0
O=C(CSc1nnc(-c2ccco2)c(-c2ccco2)n1)Nc1ccc(C(=O)O)cc1	1	0	73*	-1
COc1cc(/C=C2/C(=O)ON=C2c2ccc(Cl)cc2)ccc1O	6	2	61*	0
Cc1nc2sc(-c3ccccc3)cc2c2nnc(-c3ccccc3)n12	91*	0	1	0
CC(O)CNCC(O)COc1cc(Cl)ccc1Cl (stereo not given)	-3	0	-8	0
O=C(CSc1ncn[nH]1)Nc1nnc(-c2ccc([N+](=O)[O-])cc2)s1	1	-1	5	0
COc1cccc(-n2cc(C(=O)Nc3nccs3)c3ccccc3c2=O)c1	43*	1	-6	0
CCOC(=O)c1c(NC(=O)c2cc([N+](=O)[O-])ccc2N2CCN(Cc3ccccc3)CC2)sc2c1CCCC2	-7	0	-6	0
O=C(CSc1nc2ccccc2c2nc(-c3ccccc3)nn12)c1ccc(O)c(O)c1	44*	2	24	0
COc1ccc(CCNc2c(C)c(C)nc3ncnn23)cc1	60*	1	-2	0
COCC(C)NC(=O)c1cc(-c2cccc(OC)c2)on1 (stereo not given)	-42	-1	-19	1.9*
COCCNc1ccc2ncc(-c3cccs3)n2n1	37*	-1	-17	0
CCCCC(=O)NC(c1ccc(Cl)cc1)c1ccc2cccnc2c1O (stereo not given)	85*	0	27	-1
Cc1ccc(N=c2c([N+](=O)[O-])nn(-c3ccc4c(c3)OCCO4)n2O)c(Cl)c1	47*	1	-4	0
Cc1noc(C)c1S(=O)(=O)NCC(c1ccco1)N(C)C (stereo not given)	11	-2	8	0
C=CCOc1ccc(/C=C2\C(=O)NC(=O)N(c3ccc([N+](=O)[O-])cc3)C2=O)cc1OC	5	0	-5	0
COc1ccc(OCC(=O)N/N=C/c2cc([N+](=O)[O-])ccc2OC)c(Br)c1	3	-1	10	0
Cc1[nH]c2ccccc2c(=O)c1C(=O)/C=C/c1ccccc1	93*	0	-2	0
O=C1CCCN1CCCNc1nc(N2CCN(c3ccccn3)CC2)nc2c1ncn2CCN1CCCC1=O	0	-1	8	0
CCC(C(=O)NCc1ccc(OC)c(OC)c1)n1ncn2c(cc3occc32)c1=O (stereo not given)	7	0	0	0
SMILES	TEAD-YAP inh	GPR151 activ	MITF inh	FBW7 activator
COc1ccc(-c2cc(N3CCCN(C)CC3)ncn2)cc1	-14	-1	10	0
O=C1N[C@@H](CO)C(=O)N2CCN(CC3CCCCC3)C[C@H]12	-4	-1	1	1
OCCNc1nc(N2CCOCC2)nc2c1ncn2-c1ccsc1	69*	0	3	0
Cc1ccc(OCC(=O)Nc2ccccn2)c(C)c1	96*	-6	-1	0
CCN=C1SC(CC(=O)Nc2cccc(OC)c2)C(=O)N1CC (stereo not given)	-2	-1	24	1
CC1CCN(C2=NC(=O)/C(=C\c3ccccc3Cl)S2)CC1	-32	1	9	0
O=c1cc(Nc2cccc3ccccc23)[nH]c(=O)[nH]1	-2	2	17	1
CC(C)c1cc(=O)[nH]c(-n2nc(C3CC3)cc2NC(=O)C(C)(C)C)n1	57*	1	3	-1
CN(C)c1ccc(/C=C2/SC(=Nc3ccc4ccccc4c3)NC2=O)cc1	-10	3	0	0
Nc1nccc(-c2ccc3nc(C4COc5ccc(C(=O)NC6CCCC6)cc5C4)[nH]c3c2)n1 (stereo not given)	-2	2	14	2.4*
O=S(=O)(NCc1cn2ccccc2n1)c1ccc(Oc2ccccc2)cc1	16	-1	-8	0
CCNC(=O)C(=O)N/N=C/c1cc([N+](=O)[O-])ccc1O	5	1	74*	-1
CC1(c2cccc(F)c2)C(=O)Nc2cc(C(F)(F)F)ccc21 (stereo not given)	-4	0	15	0
Cc1ccccc1OCC(=O)Nc1ccccn1	42*	-6	1	0
COc1ccc(OC)c(/C=C2\SC(=Nc3ccccc3)NC2=O)c1	8	0	6	0
O=C1OC(c2ccc(F)cc2)=N/C1=C\c1ccc(F)cc1	0	1	2	0
CC(=O)Nc1cccc(Nc2nc(-c3ccccc3F)nc3ccccc23)c1	32*	0	-1	0
O=C(N/N=C\c1cccc(O)c1)c1ccccn1	74*	-7	-6	0
COc1ccc(CN2CCN(CCCc3ccccc3)C(CCO)C2)c(O)c1 (stereo not given)	6	0	4	1
Cc1cc(CN2CCOCC2)oc1C(=O)NC1(c2ccc3c(c2)OCO3)CCCC1	2	0	10	0
CCCCC1CN(CC(=O)NC(C)Cc2cncs2)Cc2ccccc2O1 (stereo not given)	2	-1	13	0
CCOc1ccc(CN2CCC3(CC2)NC(=O)c2ccccc2N3)cc1	4	-1	4	0
O=C(NCc1cccnc1)/C(=C\c1ccc(Br)cc1)S(=O)(=O)c1ccccc1	86*	0	-5	0
COC(=O)[C@@H]1C[C@@H](NC(=O)c2ccc3ccccc3c2O)CN1Cc1cc(F)ccc1F	42*	0	1	0
COc1ccc(CC(=O)N2CCN(S(=O)(=O)c3cc4c5c(c3)CCN5C(=O)CC4)CC2)cc1	11	0	-4	0
SMILES	TEAD-YAP inh	GPR151 activ	MITF inh	FBW7 activator
Cc1ccc(NC(=S)c2ccccn2)cc1	51*	-9	15	0
CCC(C)NC(=O)CCNC(=O)c1cn(-c2cccc(OC)c2)c(=O)c2ccccc12 (stereo not given)	6	2	-2	0
COc1ccc(/C=C(/NC(=O)c2ccc(Br)cc2)C(=O)NCC(=O)O)cc1	-6	-1	9	0
c1ccc(Nc2nc(N3CCCCC3)c3ccccc3n2)cc1	42*	1	-14	0
O=C(CCCCn1c(=O)c2ccccc2n(Cc2ccccc2)c1=O)NCc1cccs1	38*	0	0	0
Cc1cc(N2C(=O)c3ccc(C(=O)N4CCCCC4C)cc3C2=O)no1 (stereo not given)	6	2	11	0
COc1ccc(OCC(=O)Nc2ncc(Cc3ccc(Br)cc3)s2)cc1	1	-1	-159	1
CN(C)c1ccc(Nc2nc(N3CCOCC3)c3ccccc3n2)cc1	42*	1	44	-1
CC(=O)Nc1ccc(Nc2cc(C)nc(Nc3cnccn3)n2)cc1	-24	1	5	0
